Drawing on ChEMBL document CHEMBL1961873, “Compounds: GSK PKIS; Assays: Nanosyn kinase panel” (2012), this text covers inhibition for four compounds.

Experiment [1] concerns the target Ribosomal protein S6 kinase alpha-6 (Homo sapiens) (UniProt Q9UK32). The following applies: at 1 µM.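 Further: each value is a mean inhibition of RSK4 from a GSK PKIS panel screen.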
Experiment [2] has as its target T1, Serine/threonine-protein kinase Sgk1 (Homo sapiens) (UniProt O00141).
T1 sequence (whole entry): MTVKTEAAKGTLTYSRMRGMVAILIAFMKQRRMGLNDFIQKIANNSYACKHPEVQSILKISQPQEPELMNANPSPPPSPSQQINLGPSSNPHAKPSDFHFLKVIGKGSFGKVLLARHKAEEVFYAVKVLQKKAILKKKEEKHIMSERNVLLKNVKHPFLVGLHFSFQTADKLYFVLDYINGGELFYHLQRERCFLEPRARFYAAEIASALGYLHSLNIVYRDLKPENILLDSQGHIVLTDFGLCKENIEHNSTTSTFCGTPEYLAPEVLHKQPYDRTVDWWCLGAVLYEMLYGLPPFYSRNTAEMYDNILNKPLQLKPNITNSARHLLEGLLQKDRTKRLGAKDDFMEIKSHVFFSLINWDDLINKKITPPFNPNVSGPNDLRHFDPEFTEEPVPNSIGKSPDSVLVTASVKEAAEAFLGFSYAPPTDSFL
Conditions: at 0.1 µM.

The target in experiment [3] is T1, Serine/threonine-protein kinase Sgk1 (Homo sapiens). Conditions: at 1 µM.
Experiment [4] concerns the target T2, Serine/threonine-protein kinase Sgk2 (Homo sapiens) (UniProt Q9HBY8).
T2 sequence (whole entry): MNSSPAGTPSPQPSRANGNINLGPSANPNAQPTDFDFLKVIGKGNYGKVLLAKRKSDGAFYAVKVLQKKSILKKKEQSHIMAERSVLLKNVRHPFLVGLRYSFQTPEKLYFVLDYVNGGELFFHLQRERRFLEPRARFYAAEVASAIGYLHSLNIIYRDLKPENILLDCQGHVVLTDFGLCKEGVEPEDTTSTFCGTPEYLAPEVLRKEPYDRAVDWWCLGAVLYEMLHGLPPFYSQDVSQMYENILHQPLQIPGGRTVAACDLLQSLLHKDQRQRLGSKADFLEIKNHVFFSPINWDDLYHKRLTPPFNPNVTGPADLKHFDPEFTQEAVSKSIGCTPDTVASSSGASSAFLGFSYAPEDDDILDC
The following applies: at 0.1 µM.

Experiment [5] concerns the target T2, Serine/threonine-protein kinase Sgk2 (Homo sapiens). The following applies: at 1 µM.
Experiment [6] has as its target T3, Serine/threonine-protein kinase Sgk3 (Homo sapiens) (UniProt Q96BR1).
T3 sequence (whole entry): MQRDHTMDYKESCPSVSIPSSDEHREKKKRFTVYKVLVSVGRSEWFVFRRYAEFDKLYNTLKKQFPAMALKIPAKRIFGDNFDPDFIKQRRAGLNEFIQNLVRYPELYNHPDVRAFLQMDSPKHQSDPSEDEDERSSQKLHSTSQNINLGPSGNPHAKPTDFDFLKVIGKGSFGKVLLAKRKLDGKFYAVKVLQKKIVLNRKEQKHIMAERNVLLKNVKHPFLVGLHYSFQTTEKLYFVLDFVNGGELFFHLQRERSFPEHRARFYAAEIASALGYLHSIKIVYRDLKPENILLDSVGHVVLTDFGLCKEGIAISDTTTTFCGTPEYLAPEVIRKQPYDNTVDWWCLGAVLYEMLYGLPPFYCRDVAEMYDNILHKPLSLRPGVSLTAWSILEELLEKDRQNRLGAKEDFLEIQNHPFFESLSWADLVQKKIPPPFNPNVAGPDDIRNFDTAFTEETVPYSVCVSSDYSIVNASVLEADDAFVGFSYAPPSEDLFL
The following applies: at 0.1 µM.

Experiment [7] concerns the target T3, Serine/threonine-protein kinase Sgk3 (Homo sapiens). The following applies: at 1 µM.
The target of experiment [8] is 5'-AMP-activated protein kinase catalytic subunit alpha-1 (Homo sapiens) (UniProt Q13131). The following applies: at 0.1 µM.
The target is the same in experiment [9]. Conditions: at 1 µM.
The target of experiment [10] is 5'-AMP-activated protein kinase catalytic subunit alpha-2 (Homo sapiens) (UniProt P54646). Conditions: at 0.1 µM.
For experiment [11] the target is unchanged. Conditions: at 1 µM.
The target in experiment [12] is T4, NUAK family SNF1-like kinase 1 (Homo sapiens) (UniProt O60285).
T4 sequence (whole entry): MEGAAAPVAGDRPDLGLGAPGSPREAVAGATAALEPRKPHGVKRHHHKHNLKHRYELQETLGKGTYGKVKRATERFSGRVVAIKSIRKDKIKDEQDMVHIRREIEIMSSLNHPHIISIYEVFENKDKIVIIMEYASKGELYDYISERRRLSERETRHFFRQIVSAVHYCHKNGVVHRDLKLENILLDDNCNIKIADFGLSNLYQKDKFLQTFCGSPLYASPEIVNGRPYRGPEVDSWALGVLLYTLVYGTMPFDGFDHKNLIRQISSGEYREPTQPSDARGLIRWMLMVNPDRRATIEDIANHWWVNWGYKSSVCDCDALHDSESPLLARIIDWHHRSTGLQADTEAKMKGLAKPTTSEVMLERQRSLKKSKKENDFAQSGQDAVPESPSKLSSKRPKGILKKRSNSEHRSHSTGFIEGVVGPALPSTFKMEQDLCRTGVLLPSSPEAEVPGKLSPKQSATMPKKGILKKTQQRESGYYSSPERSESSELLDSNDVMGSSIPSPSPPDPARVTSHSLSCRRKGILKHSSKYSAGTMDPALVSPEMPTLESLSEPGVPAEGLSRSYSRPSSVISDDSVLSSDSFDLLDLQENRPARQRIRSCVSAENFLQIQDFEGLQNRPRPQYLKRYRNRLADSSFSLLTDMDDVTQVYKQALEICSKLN
The following applies: at 0.1 µM.

The target in experiment [13] is T4, NUAK family SNF1-like kinase 1 (Homo sapiens). The following applies: at 1 µM.
Experiment [14] addresses T5, Serine/threonine-protein kinase BRSK1 (Homo sapiens) (UniProt Q8TDC3).
T5 sequence (whole entry): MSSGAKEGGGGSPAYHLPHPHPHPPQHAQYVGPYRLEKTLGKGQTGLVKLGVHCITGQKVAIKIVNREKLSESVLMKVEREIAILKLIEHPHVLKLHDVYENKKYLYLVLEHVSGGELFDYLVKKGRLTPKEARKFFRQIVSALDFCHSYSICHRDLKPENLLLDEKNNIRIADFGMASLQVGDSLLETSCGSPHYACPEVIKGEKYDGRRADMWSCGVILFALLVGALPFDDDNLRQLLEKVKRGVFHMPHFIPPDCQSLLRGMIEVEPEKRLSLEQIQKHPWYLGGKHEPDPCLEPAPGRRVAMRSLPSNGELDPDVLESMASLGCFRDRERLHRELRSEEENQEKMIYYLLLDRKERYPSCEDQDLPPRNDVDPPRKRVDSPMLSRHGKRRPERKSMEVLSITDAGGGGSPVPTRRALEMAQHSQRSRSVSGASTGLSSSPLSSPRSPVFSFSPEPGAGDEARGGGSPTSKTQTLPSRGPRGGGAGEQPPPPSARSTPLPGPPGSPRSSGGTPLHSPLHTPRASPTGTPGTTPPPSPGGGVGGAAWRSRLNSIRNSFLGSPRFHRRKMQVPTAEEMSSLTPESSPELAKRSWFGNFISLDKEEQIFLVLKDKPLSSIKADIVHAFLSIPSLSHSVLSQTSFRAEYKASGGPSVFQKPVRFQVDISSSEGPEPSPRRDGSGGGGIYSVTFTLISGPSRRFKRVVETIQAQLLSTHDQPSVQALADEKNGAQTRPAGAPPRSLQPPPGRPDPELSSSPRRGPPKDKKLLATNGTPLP
The following applies: at 0.1 µM.

Experiment [15] concerns the target T5, Serine/threonine-protein kinase BRSK1 (Homo sapiens). The following applies: at 1 µM.
Experiment [16] has as its target T6, Serine/threonine-protein kinase BRSK2 (Homo sapiens) (UniProt Q8IWQ3).
T6 sequence (whole entry): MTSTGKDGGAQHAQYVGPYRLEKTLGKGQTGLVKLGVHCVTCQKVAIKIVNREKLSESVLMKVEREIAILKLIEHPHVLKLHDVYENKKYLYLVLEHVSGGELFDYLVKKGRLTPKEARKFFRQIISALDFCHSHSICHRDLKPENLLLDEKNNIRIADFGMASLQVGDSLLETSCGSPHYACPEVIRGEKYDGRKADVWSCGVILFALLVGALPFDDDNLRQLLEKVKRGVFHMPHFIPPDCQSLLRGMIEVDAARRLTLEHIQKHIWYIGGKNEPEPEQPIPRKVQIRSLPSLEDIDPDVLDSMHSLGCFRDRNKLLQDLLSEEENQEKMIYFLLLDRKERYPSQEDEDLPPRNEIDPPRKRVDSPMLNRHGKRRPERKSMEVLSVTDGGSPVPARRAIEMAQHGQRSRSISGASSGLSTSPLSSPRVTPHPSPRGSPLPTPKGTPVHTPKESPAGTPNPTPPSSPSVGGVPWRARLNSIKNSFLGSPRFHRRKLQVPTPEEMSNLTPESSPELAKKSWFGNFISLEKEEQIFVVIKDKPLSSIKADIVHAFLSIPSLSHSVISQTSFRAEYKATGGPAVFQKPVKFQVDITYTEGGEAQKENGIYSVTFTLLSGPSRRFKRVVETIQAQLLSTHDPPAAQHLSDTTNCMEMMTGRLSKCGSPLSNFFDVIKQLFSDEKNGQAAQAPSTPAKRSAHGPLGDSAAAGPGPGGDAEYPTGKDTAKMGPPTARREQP
Conditions: at 0.1 µM.

Experiment [17] concerns the target T6, Serine/threonine-protein kinase BRSK2 (Homo sapiens). The following applies: at 1 µM.
In experiment [18] the target is Calcium/calmodulin-dependent protein kinase type 1D (Homo sapiens) (UniProt Q8IU85). Conditions: at 0.1 µM.
Experiment [19] shares this target. Conditions: at 1 µM.
Experiment [20] concerns the target Calcium/calmodulin-dependent protein kinase type II subunit alpha (Homo sapiens) (UniProt Q9UQM7). The following applies: at 0.1 µM.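 Further: reported values are averages (mean inhibition of CAMK2A).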

Ribosomal protein S6 kinase alpha-6 (Homo sapiens), sequence (Q9UK32 whole entry): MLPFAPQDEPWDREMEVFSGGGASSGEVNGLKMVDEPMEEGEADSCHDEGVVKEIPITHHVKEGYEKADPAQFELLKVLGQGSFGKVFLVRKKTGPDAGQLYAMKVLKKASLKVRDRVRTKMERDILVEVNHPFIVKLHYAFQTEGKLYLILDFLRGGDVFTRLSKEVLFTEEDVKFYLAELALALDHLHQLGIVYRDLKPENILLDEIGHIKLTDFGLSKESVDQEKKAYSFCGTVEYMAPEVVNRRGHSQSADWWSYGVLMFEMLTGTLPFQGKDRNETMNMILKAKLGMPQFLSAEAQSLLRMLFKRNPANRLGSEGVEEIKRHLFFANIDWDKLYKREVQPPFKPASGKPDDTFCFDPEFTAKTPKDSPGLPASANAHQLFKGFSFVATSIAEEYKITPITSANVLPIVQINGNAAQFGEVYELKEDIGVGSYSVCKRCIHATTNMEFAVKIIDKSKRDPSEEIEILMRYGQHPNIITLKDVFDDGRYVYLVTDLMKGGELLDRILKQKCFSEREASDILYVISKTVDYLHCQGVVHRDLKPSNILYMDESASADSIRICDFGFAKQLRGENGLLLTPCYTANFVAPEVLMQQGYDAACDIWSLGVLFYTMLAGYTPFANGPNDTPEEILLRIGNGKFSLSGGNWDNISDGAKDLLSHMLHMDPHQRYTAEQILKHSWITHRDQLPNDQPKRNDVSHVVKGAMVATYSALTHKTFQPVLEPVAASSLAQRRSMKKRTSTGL
Calcium/calmodulin-dependent protein kinase type II subunit alpha (Homo sapiens), sequence (Q9UQM7 whole entry): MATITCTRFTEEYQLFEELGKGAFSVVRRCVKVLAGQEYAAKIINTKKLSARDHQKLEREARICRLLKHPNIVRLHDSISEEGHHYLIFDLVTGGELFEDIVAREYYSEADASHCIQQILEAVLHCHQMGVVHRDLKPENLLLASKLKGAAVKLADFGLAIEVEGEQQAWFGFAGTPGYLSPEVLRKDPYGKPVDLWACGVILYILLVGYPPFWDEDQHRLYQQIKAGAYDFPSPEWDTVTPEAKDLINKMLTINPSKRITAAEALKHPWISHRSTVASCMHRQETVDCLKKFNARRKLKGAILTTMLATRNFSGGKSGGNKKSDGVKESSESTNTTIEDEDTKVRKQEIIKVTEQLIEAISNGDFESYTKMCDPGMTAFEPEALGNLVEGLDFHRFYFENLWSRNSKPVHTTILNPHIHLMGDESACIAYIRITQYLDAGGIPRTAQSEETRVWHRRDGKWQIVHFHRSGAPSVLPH
5'-AMP-activated protein kinase catalytic subunit alpha-2 (Homo sapiens), sequence (P54646 whole entry, looked up): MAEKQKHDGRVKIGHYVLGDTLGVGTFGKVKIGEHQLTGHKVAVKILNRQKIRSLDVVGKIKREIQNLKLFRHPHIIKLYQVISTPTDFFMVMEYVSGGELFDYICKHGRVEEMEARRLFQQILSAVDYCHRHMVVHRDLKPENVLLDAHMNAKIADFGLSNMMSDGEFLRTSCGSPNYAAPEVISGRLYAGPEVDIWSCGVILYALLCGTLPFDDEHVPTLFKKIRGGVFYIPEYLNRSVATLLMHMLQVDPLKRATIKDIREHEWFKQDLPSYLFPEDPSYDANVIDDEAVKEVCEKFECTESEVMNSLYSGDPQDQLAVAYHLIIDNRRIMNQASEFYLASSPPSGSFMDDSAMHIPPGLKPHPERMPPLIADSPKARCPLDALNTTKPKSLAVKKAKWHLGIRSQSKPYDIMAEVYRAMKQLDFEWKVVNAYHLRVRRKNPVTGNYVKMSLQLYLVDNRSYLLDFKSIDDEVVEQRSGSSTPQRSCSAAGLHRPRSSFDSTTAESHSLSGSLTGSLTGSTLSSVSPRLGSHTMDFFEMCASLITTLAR
Calcium/calmodulin-dependent protein kinase type 1D (Homo sapiens), sequence (Q8IU85 whole entry, looked up): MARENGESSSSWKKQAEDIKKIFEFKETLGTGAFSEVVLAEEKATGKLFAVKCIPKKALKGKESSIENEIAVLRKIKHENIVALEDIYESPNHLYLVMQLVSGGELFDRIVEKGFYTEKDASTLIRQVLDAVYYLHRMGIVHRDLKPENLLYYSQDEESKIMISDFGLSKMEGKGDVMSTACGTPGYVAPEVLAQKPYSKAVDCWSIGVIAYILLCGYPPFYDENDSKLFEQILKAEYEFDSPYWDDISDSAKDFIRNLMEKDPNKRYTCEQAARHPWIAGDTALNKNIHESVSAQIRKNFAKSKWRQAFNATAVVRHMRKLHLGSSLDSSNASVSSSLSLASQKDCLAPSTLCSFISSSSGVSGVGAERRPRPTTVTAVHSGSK
5'-AMP-activated protein kinase catalytic subunit alpha-1 (Homo sapiens), sequence (Q13131 whole entry, looked up): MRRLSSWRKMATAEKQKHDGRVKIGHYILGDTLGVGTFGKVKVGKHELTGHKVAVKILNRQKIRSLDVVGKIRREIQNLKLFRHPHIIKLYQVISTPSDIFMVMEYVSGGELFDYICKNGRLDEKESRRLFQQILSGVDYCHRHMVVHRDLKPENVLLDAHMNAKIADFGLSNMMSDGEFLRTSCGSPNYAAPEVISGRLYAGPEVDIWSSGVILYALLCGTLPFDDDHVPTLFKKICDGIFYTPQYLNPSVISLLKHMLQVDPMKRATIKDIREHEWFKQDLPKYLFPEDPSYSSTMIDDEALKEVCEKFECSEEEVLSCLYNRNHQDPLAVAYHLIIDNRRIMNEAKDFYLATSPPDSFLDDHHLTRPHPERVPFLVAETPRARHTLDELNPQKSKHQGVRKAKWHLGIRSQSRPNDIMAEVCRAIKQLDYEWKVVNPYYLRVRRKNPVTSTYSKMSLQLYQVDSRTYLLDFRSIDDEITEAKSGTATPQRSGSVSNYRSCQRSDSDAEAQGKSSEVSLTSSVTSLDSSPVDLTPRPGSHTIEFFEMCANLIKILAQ

As to `CCc1cccc(NC(=O)Nc2ccc(Oc3ccc4nc(NC(=O)OC)[nH]c4c3)cc2)c1`, the inhibition is 1.25% in experiment [1]; 0.38% in experiment [2]; 1.59% in experiment [3]; 3.74% in experiment [4]; -0.81% in experiment [5]; 5.12% in experiment [6]. The inhibition is 3.61% in [7]; 1.46% in [8]; 0.41% in experiment [9]; -5.13% in experiment [10]; -0.72% in experiment [11]; 1.37% in [12]. For the same compound, the inhibition is 4.18% in [13]; 0.6% in experiment [14]; 0.32% in experiment [15]; 3.12% in experiment [16]; 5.96% in experiment [17]; 0.1% in experiment [18]. Further, the inhibition in [19] was determined as 1.18%; in experiment [20], 4.24%.
Take `COc1cc2ncn(-c3cc(O[C@H](C)c4ccccc4Cl)c(C(N)=O)s3)c2cc1OC`: the inhibition came to 25.5% in experiment [1]; 5.03% in [2]; 7.28% in [3]; 2.67% in experiment [4]; 5.65% in experiment [5]; 5.72% in experiment [6]. The inhibition in [7] is 6.55%; in experiment [8] it was 6.49%; in experiment [9] it was 23.7%; in [10], 2.58%; in experiment [11], 8.68%; in experiment [12], 24%. Further, the inhibition amounted to 71.8% in experiment [13]; 30.1% in experiment [14]; 64.9% in experiment [15]; 42% in [16]; 69.2% in experiment [17]; 1.01% in experiment [18]. The inhibition in experiment [19] came out at 2.31%; in [20], 3.24%.
For the compound `[O-][S+]1CCN(Cc2ccc(-c3ccc4ncnc(Nc5ccc(OCc6ccccc6)c(F)c5)c4c3)o2)CC1`, the inhibition was 0.29% in [1]; 1.32% in [2]; 0.95% in [3]; 1.18% in [4]; -1.29% in [5]; 0.74% in experiment [6]. Besides, the inhibition was 2.23% in [7]; 0.77% in experiment [8]; -0.08% in experiment [9]; 0.83% in experiment [10]; 1.72% in [12]; 2.16% in experiment [13]. Moreover, the inhibition was 3.74% in [14]; 5.47% in experiment [15]; 4.69% in experiment [16]; 5.63% in [17]; -0.91% in [18]; 1.4% in experiment [19]. Further, in experiment [20], the inhibition is 1.36%.
On to `O=C(Nc1n[nH]c2nc(-c3ccco3)c(Br)cc12)C1CC1`, for which the inhibition is 2.56% in [1]; 3.35% in experiment [2]; 3.09% in experiment [3]; 0.84% in experiment [4]; -4.73% in experiment [5]; 2.77% in [6]. Also, the inhibition is 3.45% in [7]; 3.65% in experiment [8]; 3.4% in experiment [9]; 1.15% in experiment [10]; 5.5% in experiment [11]; -2.45% in experiment [12]. Besides, the inhibition stood at 4.11% in experiment [13]; 3% in [14]; 12.9% in [15]; 3.32% in experiment [16]; 11.5% in experiment [17]; 0.93% in experiment [18]. In addition, the inhibition in experiment [19] is 1.36%; in experiment [20], 4.38%.

Broadly, the inhibition is the drop in the measured response relative to a control, in per cent.
